Assay outcomes: PubChem, National Center for Advancing Translational Sciences (NCATS)
In the library only some 19% were active in any assay of this set; here they are far more common.
TDP1 cell CPT: growth inhibition of DT40 Tdp1-/-;hTDP1 cells with camptothecin (screen for TDP1 inhibitors). chicken DT40 Tdp1-/-;hTDP1 cells + 20 nM CPT, ATP luminescence, 48 h. Potency, µM (titrated, usually from 46.2 µM), for the others: top-dose activity change, negative = growth inhibition, most hits filed as inhibitors. hit rate 12% among 420,000. AID 686979; further: potency means the concentration at half of the fitted maximal effect; nearly all actives have a fitted effect of over 55% in size
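Chicken DT40 Tdp1-/- cells complemented with human TDP1, 400 cells/well, exposed to compounds plus 20 nM camptothecin for at least 48 h at 37 C; viability read as ATP content by CellTiter-Glo luminescence.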
HT1080 IDH1KD tx: HT-1080 IDH1 knockdown cell toxicity (counter line). HT-1080 IDH1 knockdown viability, ATP luminescence, 48 h. Potency, µM (top dose mostly 46.1 µM), inactives show at the highest dose activity, negative = toxicity, actives largely listed as cytotoxic. hit rate 2% among 360,000. AID 686971;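 further: potency means the concentration at half of the fitted maximal effect; 0% = DMSO wells and -100% = cell-free medium wells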
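IDH1KD HT-1080 cells, 750/well, RPMI + 5% FBS; compound pinned after 2 h settling; 48 h, 37 °C; CellTiter-Glo luminescence; % activity normalised to DMSO and no-cell wells; curves fitted, classed by r2 and efficacy.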
IL1B secr inh: blocks inflammasome-driven IL-1 beta release | THP-1 LPS/ATP IL-1B secretion, AlphaLISA, 16 h; hits give low values | hit rate 4.7% among 360,000 | AID 743279 | activity change, % at 57.5 µM; in the data active means activity change below about -50%; inconclusive means mostly about -30% to -49%
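THP-1 cells pretreated 1 hr with compounds (up to 57.5 uM final), then stimulated with LPS (250 ng/mL final) plus ATP (1.25 mM final); secreted IL-1B measured by AlphaLISA after 16 hr, decreased signal indicating inhibition.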
HT1080-NT tox: kills 2HG-producing HT-1080-NT fibrosarcoma cells | AID 686970 | HT-1080-NT fibrosarcoma viability, CellTiter-Glo ATP luminescence, 48 h | hit rate 1.6% among 360,000 | Potency, µM (top dose mostly 46.1 µM), for inactives: at the highest dose activity, negative = less viability, most hits filed as cytotoxic;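 further: NT is the 2HG producing partner of a matched IDH1 knockdown line; potency means the concentration at half of the fitted maximal effect; 0% = DMSO-treated cells and -100% = media-only wells without cells; nearly all actives have a fitted effect of over 55% in size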
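Viability by CellTiter-Glo luminescence after 48 h compound exposure at 37C of HT-1080-NT cells (750/well, RPMI, 5% FBS). % activity scaled between DMSO wells and medium-only wells, then curve-fitted and categorized by curve class.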
TDP1 cell noCPT: qHTS for Inhibitors of human tyrosyl-DNA phosphodiesterase 1 (TDP1): qHTS in cells in absence of CPT; DT40 Tdp1-/- hTDP1 cells, no CPT, ATP luminescence, 48 h; Potency, µM (highest dose often 46.2 µM), without a hit: at the highest dose activity change, negative = growth inhibition, most hits filed as inhibitors; hit rate 15% among 420,000; AID 686978, 2013; further: potency means the concentration at half of the fitted maximal effect; nearly all actives have a fitted effect of over 55% in size
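Seeded 400 DT40-hTDP1 cells/well (vehicle DMSO, no 20 nM CPT); pinned compounds; ≥48 hr at 37 °C; CellTiter-Glo luminescence as viability measure.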
An asterisk follows results filed as active; i = inactive; ? = inconclusive; . = not tested or not shown. Unless noted, the call rests on the fitted dose curve; in most records, active means well fitted curve in the direction sought with a large enough effect; inconclusive means small, poorly fitted or top-dose-only effect, or another doubt; inactive means no such curve, though single readings can be large; an effect the other way counts as inactive or inconclusive. Unless noted, on the % scale 0 is the no-effect control and ±100 the full control effect.

SMILES	TDP1 cell CPT	HT1080 IDH1KD tx	IL1B secr inh	HT1080-NT tox	TDP1 cell noCPT
CCOC(=O)c1cnc2c(ccc3ccccc32)c1N	-14.1%	16.7%	11.1	17.1%	?
COC(=O)C(C)N(C(=O)c1ccc(C(=O)c2ccccc2)cc1)c1c(C)cccc1C (centres undefined)	12.6µM*	?	-7.1	5.1%	20µM*
Cc1ccc(CN2CCN(Cc3ccncc3)CC2CCO)o1 (centres undefined)	3.8%	15.8%	-8.3	12.5%	?
COc1cc(C)nc(N2CCCC(C(=O)Nc3cccc(Cl)c3C)C2)n1 (centres undefined)	23.1µM*	5.0%	15.6	9.4%	?
COc1cc(OC)c(N(C)C(=O)c2sc3nc4n(c(=O)c3c2C)CCCCC4)cc1Cl	16.7%	.	.	.	-2.4%
CC(CNS(=O)(=O)c1ccc(Cl)cc1)n1cncn1 (centres undefined)	-5.2%	14.8%	11.2	7.3%	-11.8%
Cc1c(NS(=O)(=O)c2ccc3[nH]c(=O)[nH]c3c2)c(=O)n(-c2ccccc2)n1C	-27.6%	-8.7%	4.6	-8.1%	-0.3%
O=C(COc1ccccc1[N+](=O)[O-])N1CCCc2ccccc21	?	1.3%	25.2	1.6%	?
COc1ccc(Cn2c(-c3ccccc3C)nc3c(c(=O)c4ccccc4n3C)c2=O)cc1	-27.0%	7.8%	12.3	-0.7%	-18.6%
O=C(NCc1ccc(Cl)cc1)C(=O)NCC(c1cccnc1)N1CCN(c2ccc(F)cc2)CC1 (centres undefined)	6.51µM*	?	-0.8	-12.2%	8.2µM*
Nc1nc(N2CCCCC2)c(C=O)c(N2CCCCC2)n1	2.8%	11.9%	1.9	3.2%	?
C=CS(=O)(=O)c1sc(Cl)c(N2CCOCC2)c1[N+](=O)[O-]	1.64µM*	10.3µM*	-111.8*	?	2.91µM*
CC1(C(=O)NS(=O)(=O)C2CC2)CCCN(C(=O)Cc2ccc3ccccc3c2)C1 (centres undefined)	9.2µM*	2.0%	24.7	?	10.3µM*
COc1cccc(CNC(=O)c2cc(Sc3cccc(Cl)c3)nc3ccccc23)c1	?	.	.	.	14.6µM*
CCOC(=O)[C@@H]1[C@H]2COc3ccccc3[C@@H]2N2C(=O)N(c3ccc(Cl)cc3)C(=O)[C@@]12C	-18.5%	-1.2%	-11.3	-0.4%	-22.2%
Cc1cc(N2CCN(C(C(=O)NC3CCCC3)C(C)(C)C)CC2)c2ccccc2n1 (centres undefined)	?	?	-7.2	?	11.6µM*
O=[N+]([O-])c1ccc(C(c2sc3nc(-c4ccco4)nn3c2O)N2CCC3(CC2)OCCO3)cc1 (centres undefined)	10.4%	.	.	.	6.2%
C#CCNC(=O)C[C@@H]1C[C@@]2(C(=O)OCC)CCCC=C2N(Cc2cccc3ccccc23)C1=O	?	-12.8%	43.1	?	?
CCOC(=O)C1CCN(C(=O)Cn2cnc3sc(C)c(S(=O)(=O)N4CCOCC4)c3c2=O)CC1	4.8%	9.3%	4.1	9.3%	-18.4%
COc1ccc(/C=C2\SC(=O)N(CC(=O)Nc3cccnc3)C2=O)cc1OC	?	-8.6%	-13.8	-11.0%	?
COc1ccccc1C(=O)ON=C1c2ccccc2-c2ccccc21	-26.6%	-15.2%	-11.2	-10.3%	23.1µM*
CCOc1ccc(NC(=O)CSc2oc(-c3cccs3)nc2S(=O)(=O)c2ccc(C)cc2)cc1	11.6µM*	.	.	.	3.26µM*
O=S(=O)(c1ccc(Cl)cc1)c1nnn2c1nc(NCc1cccs1)c1sccc12	?	.	.	.	23.1µM*
CCC(CC)N=C1NS(=O)(=O)c2cc([N+](=O)[O-])ccc21	?	-15.0%	23.6	-26.8%	20.6µM*
Cc1ccc(Cn2c(CNC(=O)c3ccccc3Br)nc3cccnc32)cc1	?	.	.	.	16.4µM*
Cn1c(Oc2ccccc2NCc2cc(Br)ccc2O)cc(=O)n(C)c1=O	18.4µM*	?	9.3	?	23.1µM*
O=C1CN(C(=O)CSc2nc3ccccc3n2CCc2ccccc2)c2ccccc2N1	?	10.9%	-29.7	10.9%	23.1µM*
CC1CCc2c(sc(NC(=O)C3c4ccccc4Oc4ccccc43)c2C#N)C1 (centres undefined)	8.1%	.	.	.	6.3%
